Source: PubChem BioAssay (The Scripps Research Institute Molecular Screening Center)
MOR-DOR ag-1 = agonists of human mu-delta opioid receptor heterodimerization; cells, OPRM1-OPRD1 heterodimerization, luminescence; activation, % at 9.3 µM; 340,000 compounds, 0.3% hits
HTR5A inv ctr = counter-screen for OPRM1-OPRD1 inverse agonists: human HTR5A inverse agonism | P47898 | HTR5A cell line, luminescence | inhibition, % at 9.3 µM | 340,000 compounds, 0.083% hits; in the data active means inhibition mostly above about 23%, no sharp cut-off; inactive means mostly below about 18%
Target sequence (P47898 whole entry, looked up): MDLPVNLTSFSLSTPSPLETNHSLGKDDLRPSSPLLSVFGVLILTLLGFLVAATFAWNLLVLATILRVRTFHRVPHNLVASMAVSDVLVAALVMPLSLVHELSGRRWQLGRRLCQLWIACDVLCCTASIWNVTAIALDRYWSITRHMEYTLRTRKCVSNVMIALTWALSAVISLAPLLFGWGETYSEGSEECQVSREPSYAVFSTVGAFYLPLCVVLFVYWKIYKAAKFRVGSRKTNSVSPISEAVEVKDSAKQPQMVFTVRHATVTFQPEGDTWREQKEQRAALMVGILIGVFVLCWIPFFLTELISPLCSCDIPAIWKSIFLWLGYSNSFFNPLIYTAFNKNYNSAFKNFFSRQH
MOR-DOR inv ag-1 = inverse agonists of human mu-delta opioid receptor heterodimerization. P35372+P41143. AID 504357. cell-based MOR-DOR heterodimer luminescence, inverse agonism. 340,000 compounds, 0.21% hits. inhibition, % at 9.3 µM; in the data active means inhibition above about 22%, passing the limit was not always enough
HTR5A ag = activates human HTR5A in OPRM1-OPRD1 agonist counter-screen; activation, % at 9.3 µM; HTR5A agonist assay, luminescence, cell-based; P47898; 340,000 compounds, 0.61% hits; AID 504692; in the data active means activation mostly above about 9.5%, no sharp cut-off; inactive means mostly below about 7.6%
MOR-DOR ag conf = OPRM1-OPRD1 heterodimer agonism, confirmation. shares compounds with MOR-DOR ag-1. cells, MOR-DOR heterodimerization, luminescence complementation. activation, % at 9.3 µM. 830 compounds, 45% hits
HTR5A ag counter = activates human HTR5A in OPRM1-OPRD1 agonist counter-screen; shares compounds with MOR-DOR ag-1; activation, % at 9.3 µM; HTR5A agonist counterscreen, cell luminescence; AID 504905; 830 compounds, 8% hits; in the data active means activation above about 17%
OPRM1-D1 inv cf = confirmation of human OPRM1-OPRD1 heterodimerization inverse agonists; shares compounds with MOR-DOR inv ag-1; cells expressing OPRM1/OPRD1 heterodimer, luminescence; inhibition, % at 9.3 µM; 580 compounds, 20% hits; in the data active means inhibition above about 32%
HTR5A inv count = HTR5A inverse agonism, opioid heterodimer counter-screen; shares compounds with MOR-DOR inv ag-1; HTR5A-expressing cells, luminescence; inhibition, % at 9.3 µM; 580 tested, under 10 active; call rule not given here
MOR-DOR inv ag-2 = inverse agonist of OPRM1-OPRD1 heterodimerization in HTR5A counter-screen; shares compounds with HTR5A inv ctr; U2OS counter-screen cells, complementation luminescence; inhibition, % at 9.3 µM; 190 tested, under 10 active; AID 504912; call rule not given here
HTR5A inv conf = HTR5A (human) inverse agonism, confirmation. shares compounds with HTR5A inv ctr. HTR5A-expressing cells, luminescence. inhibition, % at 9.3 µM. 190 tested, under 10 active. AID 504916; call rule not given here
MOR-DOR ag-2 = promotes OPRM1-OPRD1 heterodimerization in HTR5A counter-screen | shares compounds with HTR5A ag | U2OS counter-screen cells, complementation luminescence, 3 h | activation, % at 9.3 µM | 800 compounds, 13% hits
HTR5A ag confirm = confirmation of human HTR5A agonists. HTR5A agonist cell assay, luminescence. shares compounds with HTR5A ag. AID 504915. 800 compounds, 17% hits. activation, % at 9.3 µM; in the data active means activation above about 17%
Hits are given with their value; n = inactive. Shown are actives, neighbours in structure and some others; about 1.1% of the full set was active somewhere. Unless noted, no stated cut-off is given here; in the data, active means activation above about 18%; inactive means the rest.

SMILES	MOR-DOR ag-1	HTR5A inv ctr	MOR-DOR inv ag-1	HTR5A ag	others
COc1ccc(NC(=O)N2C[C@@H]3C[C@@H](C2)c2cccc(=O)n2C3)c(OC)c1	n	n	n	n
CN(C)c1ccc(/C=C/c2cc[n+](C)c3ccccc23)cc1	n	38.2	n	n	MOR-DOR inv ag-2=n;HTR5A inv conf=n
O=c1[nH]c(Cl)ccc1CN1CCOCC1	n	n	n	n
Cc1nc2ccccc2c(=O)n1-c1ccc(-c2ccccc2)cc1	n	n	n	n
COc1ccc2[nH]cc(CCN=C(N)N)c2c1	n	n	n	n
Cc1ccc(N/N=C/c2c(O)n(-c3ccccc3)c(=O)[nH]c2=O)cc1	n	n	31.9	n	OPRM1-D1 inv cf=n;HTR5A inv count=n
C=CCCC1(C(C)C)C(=O)NC(=S)NC1=O	n	n	n	n
CCC(=NCCc1c[nH]c2ccccc12)c1c(O)n(C)c(=O)n(C)c1=O	n	n	n	40.5	MOR-DOR ag-2=n;HTR5A ag confirm=n
Nc1cc(Cl)cc(C(=O)O)c1Cl	n	n	n	n
C[C@H]1CCC/C=C/[C@@H]2C[C@H](O)C[C@H]2[C@H](O)/C=C/C(=O)O1	n	n	32.9	n	OPRM1-D1 inv cf=n;HTR5A inv count=n
CCC(=NCCc1c[nH]c2ccccc12)c1c(O)n(-c2ccc(C)cc2)c(=O)[nH]c1=O	n	n	n	18.6	MOR-DOR ag-2=n;HTR5A ag confirm=n
CC1CCCN(CC(=O)c2ccc(Cl)c(Cl)c2)C1 (stereo not given)	n	n	71.0	n	OPRM1-D1 inv cf=66.0;HTR5A inv count=n
CC1CN(CC(=O)c2ccccc2Cl)CC(C)O1 (stereo not given)	n	n	n	n
COC(=O)C1=C(c2cccc(C#N)c2)C[C@@H]2CC[C@H]1N2C(=O)NC1CC1	n	n	n	n
CC(C)(C)C(=O)N1Cc2ccccc2-n2nncc2C1	n	n	n	n
CC1CCN(CC(=O)c2ccccc2Cl)CC1	n	n	39.8	n	OPRM1-D1 inv cf=n;HTR5A inv count=n
CC[C@@H](O)C[C@H]1CCC[C@@]2(C[C@@H]3OC(=O)/C=C/[C@@](C)(O)[C@@H](O)[C@H](C)[C@@H](O)[C@H](OC4CCC(N(C)C)C(C)O4)[C@@H](O)[C@](C)(O)CCCCC/C=C/[C@@H]4CC(C)(C)O[C@@]4(O)C[C@H](O2)[C@H]3C)O1 (stereo not given in full)	n	n	n	n
Cc1cccc(CSc2nc3c(cc2C#N)CN(C)CC3)c1	n	n	n	19.8	MOR-DOR ag-2=n;HTR5A ag confirm=n
CCOC(=O)CC1c2ccccc2-n2nncc2CN1Cc1ccc(OC)cc1 (stereo not given)	n	n	n	n
CCCCn1c(NC(=O)c2ccco2)c(C(=O)OCC)c2nc3ccccc3nc21	n	n	44.8	n	OPRM1-D1 inv cf=n;HTR5A inv count=n
CCC(COC(=O)c1cc(OC)c(OC)c(OC)c1)(c1ccccc1)N(C)C (stereo not given)	54.4	n	n	n	MOR-DOR ag conf=50.7;HTR5A ag counter=n
C=C1[C@H]2CC[C@H]3[C@]4(C)C[C@H](O[C@H]5O[C@H](CO)[C@@H](OS(=O)(=O)O)[C@H](OS(=O)(=O)O)[C@H]5OC(=O)CC(C)C)C[C@@H](C(=O)O)[C@H]4CC[C@]3(C2)[C@H]1O	n	n	n	n
NCCc1c[nH]c2ccc(OCc3ccccc3)cc12	n	n	n	33.1	MOR-DOR ag-2=n;HTR5A ag confirm=n
CCOc1ccc2nc(N=Nc3c(O)[nH]c(=S)[nH]c3=O)sc2c1	n	n	32.2	n	OPRM1-D1 inv cf=n;HTR5A inv count=n
c1ccc(C2N3CCCN23)cc1 (stereo not given)	n	n	n	n
SMILES	MOR-DOR ag-1	HTR5A inv ctr	MOR-DOR inv ag-1	HTR5A ag	others
CC1=C[C@@H]2c3cccc4[nH]cc(c34)C[C@H]2N(C)C1	n	n	n	26.2	MOR-DOR ag-2=n;HTR5A ag confirm=33.9
CN(C)C1(CNC(=O)Nc2ccc(Cl)c(Cl)c2)CCCCC1	67.4	n	n	n	MOR-DOR ag conf=n;HTR5A ag counter=n
CCCCc1ccc2[nH]cc(CCN)c2c1	n	n	n	97.1	MOR-DOR ag-2=n;HTR5A ag confirm=n
Nc1cc(Cl)c2nonc2c1[N+](=O)[O-]	n	n	40.2	n	OPRM1-D1 inv cf=n;HTR5A inv count=n
CN1CCc2nc(SCc3ccccc3Br)c(C#N)cc2C1	n	n	n	n
COC(COC(N)=O)C1=C(N2CC2)C(=O)C(C)=C(N2CC2)C1=O (stereo not given)	n	n	n	n
Cc1cnc(-n2c(=S)[nH]c3ccccc3c2=O)s1	n	n	n	n
O=C(CCNC(=O)N1C[C@H]2C[C@@H](C1)c1cccc(=O)n1C2)Nc1cccc(Cl)c1	n	n	n	n
C[C@]12CC(=O)CC1CCC1C2CC[C@@]2(C)C1CC[C@@H]2O (stereo not given in full)	n	n	n	n
CC1=C(N2CC2)C(=O)C(CO)=C(N2CC2)C1=O	n	n	42.5	n	OPRM1-D1 inv cf=n;HTR5A inv count=n
CC(N)Cc1c[nH]c2ccc(Cl)cc12 (stereo not given)	n	n	n	n
COc1nc2ccccc2nc1N1CCN(C)CC1	n	n	n	20.3	MOR-DOR ag-2=n;HTR5A ag confirm=n
CCCCOCCCn1c(N)c(C(=O)OCCOC)c2nc3ccccc3nc21	n	n	33.0	n	OPRM1-D1 inv cf=n;HTR5A inv count=n
N#CC1c2ccccc2-n2nncc2CN1S(=O)(=O)c1cc(Cl)cc(Cl)c1 (stereo not given)	n	n	n	n
O=P(O)(O)CN1CCNCCN(CP(=O)(O)O)CCNCC1	n	n	n	n
ON1C2CCCCC2N(O)C1c1ccccc1 (stereo not given)	n	n	44.7	n	OPRM1-D1 inv cf=n;HTR5A inv count=n
CC(=NCCc1c[nH]c2ccccc12)c1c(O)n(Cc2ccccc2)c(=O)[nH]c1=O	n	n	n	n
C[C@H]1CCCC(=O)CCC/C=C/c2cc(O)cc(O)c2C(=O)O1	n	n	n	n
CCCCn1c(NS(=O)(=O)c2ccc(C)cc2)c(C(=O)OCC)c2nc3ccccc3nc21	n	n	n	n
CC1CN(O)C2CCc3nonc3C12O (stereo not given)	n	n	42.6	n	OPRM1-D1 inv cf=n;HTR5A inv count=n
CN1CC=C(c2c[nH]c3ccccc23)CC1	n	n	n	23.1	MOR-DOR ag-2=n;HTR5A ag confirm=n
